The values that follow come from PubChem BioAssay (NCATS).

Inconclusive results are not listed. Activity calls are given as the source filed them. Calls follow the shape of the dose curve; as a rule, active = well fitted inhibition curve with a large enough effect; inconclusive = small, poorly fitted or top-dose-only effect; inactive = flat fitted curve, though single readings scatter.
% is scaled to controls: 0 for no effect and ±100 for the full control effect; potency is read from the fitted curve at half-maximal effect.

A short description of this experiment: P-glycoprotein substrates identified in KB-8-5-11 adenocarcinoma cell line, qHTS therapeutic library screen (AID 1346987). Also: nearly all actives have a fitted effect of over 65% in size. The settings on record: KB-8-5-11 (P-gp overexpressing) viability, CellTiter-Glo, 72 h; series mostly up to 44.5 µM; activity change, negative = cytotoxicity: at the top concentration. In a few lines: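 In this qHTS, P-gp-rich KB-8-5-11 cells received library compounds across a concentration range. Viability was quantified by luminescence after 72 h at 37 degree C.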
A general note: qHTS replaces the single test concentration by a dilution series.
`CC1=CC2/C=C(\C)CC[C@@H](O)[C@@H](O)[C@@H]3O[C@@H]3C(=O)[C@]23C(=O)N[C@@H](CC(C)C)[C@@H]3[C@@H]1C` (some centres undefined): the “activity change, negative = cytotoxicity” value is -5.48% [at 17.3 µM] (inactive). Take `COc1ccc2[nH]c3c(-c4cccc5ccccc45)nccc3c2c1`: the Potency was 0.92 µM (active). On the same count and under the same terms, in the case of `C=C1C(=O)O[C@@H]2/C=C(\C)C(=O)/C=C/[C@](C)(O)C[C@@H](OC(=O)C(C)C)[C@@H]12` it was 4.53 µM (active). As for `CC(C)CCC1(O)C(=O)C(C)(C)C(O[C@@H]2O[C@H](CO)[C@@H](O)[C@H](O)[C@H]2O)C(C)(C)C1O` (some centres undefined), the “activity change, negative = cytotoxicity” value was -4.18% [at 17.3 µM] (inactive).

As to `CC(O)CCC1C(CO[C@@H]2O[C@H](CO)[C@@H](O)[C@H](O)[C@H]2O)CC(O)CC1(C)C` (some centres undefined), the “activity change, negative = cytotoxicity” value was 1.67% (inactive). As to `CCN(CC)CCN(Cc1ccc(-c2ccc(C(F)(F)F)cc2)cc1)C(=O)Cn1c(SCc2ccc(F)cc2)nc(=O)c2c1CCC2`, the Potency was 18.4 µM (active). As to `C=CC1C(OC2OC(CO)C(O)C(O)C2O)OC=C2C(=O)N3C(C(=O)O)Cc4c([nH]c5ccccc45)C3CC21` (centres undefined), the “outcome” value was “inactive [at 17.3 µM]”. The same measure, in the same setting: then `COCC1OC(OC(C)(C)C2CCC3(C)C=C(C4CCC5C4(C)CC(O)C4OC(C(C)(C)OC6OC(CO)C(O)C(O)C6NC(C)=O)CCC45C)CCC3O2)C(NC(C)=O)C(O)C1O` (centres undefined), with “inactive [at 9.29 µM]”. On to `C=C[C@H]1CN2CC[C@H]1C[C@@H]2C(O)c1ccnc2ccc(OC)cc12` (some centres undefined), for which the “activity change, negative = cytotoxicity” value was -3.65% (inactive). On the same count and under the same terms, then `CC(C)c1cc(C(=O)N2CC[C@@H](NC(=O)C3CC3)C2)n[nH]1`, with -0.389% (inactive).

`CC1(C)CC[C@]2(C(=O)O[C@@H]3O[C@H](CO)[C@@H](O)[C@H](O)[C@H]3O)CC[C@]3(C)C(=CCC4[C@@]5(C)C[C@@H](O)[C@H](O)[C@@](C)(CO)C5CC[C@]43C)C2[C@@H]1O` (some centres undefined): the “outcome” value was “inactive [at 17.3 µM]”.

Regarding `CN(C)C(=O)NC1CCC(CCN2CCN(c3cccc(Cl)c3Cl)CC2)CC1` (centres undefined), the activity change, negative = cytotoxicity was -11.3% [at 9.29 µM] (inactive). The same measure, in the same setting: then `C=C1CCC2C(C)(C)C(O)CCC2(C)C1CCC(C)CCO` (centres undefined), with -19.3% (inactive); and `C=C(C(=O)O)C1CCC2(C)CCCC(C)(O)C2C1` (centres undefined), with 6.71% (inactive). `O=S(=O)(NCC1CC1)c1ccc(Nc2nccc(N3CCCc4cc(O)ccc43)n2)cc1`: the Potency was 9.2 µM (active). In the case of `CC(=O)OCC1(O)CCC2C(COC3OC(CO)C(O)C(O)C3OC(=O)/C=C/c3ccc(O)cc3)=COC(OC(=O)CC(C)C)C21` (centres undefined), the “outcome” value is “inactive [at 17.3 µM]”. For the compound `CC(=O)C=C=C1C(C)(C)CC(O[C@@H]2O[C@H](CO)[C@@H](O)[C@H](O)[C@H]2O)CC1(C)O` (some centres undefined), the “activity change, negative = cytotoxicity” value was 8.5% (inactive). Take `CC1(CCOC2OC(CO)C(O)C(O)C2O)CCC23OC2(C1)C(O)CC1C(C)(C(=O)O)CCCC13C` (centres undefined): the “outcome” value is “inactive [at 17.3 µM]”. Consider `CC1(C)CC[C@]2(C(=O)O[C@@H]3O[C@H](CO)[C@@H](O)[C@H](O)[C@H]3O)CC[C@]3(C)C(=CCC4[C@@]5(C)C[C@@H](O)[C@H](O)[C@](C)(C=O)C5CC[C@]43C)[C@@H]2[C@@H]1O` (some centres undefined), for which the “outcome” value is “inactive [at 17.3 µM]”.
